Assay outcomes from PubChem.
MPTP block – mitochondrial permeability transition pore inhibitors, primary screen, biochemical, isolated mouse mitochondria, absorbance. Ca2+ swelling absorbance, 30 min. inhibition, % at 10 µM. 1.4% of 360,000 active. AID 602449, 2012;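 active = inhibition of 50% or more, scaled per plate between neutral and stimulator controls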;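 note: 0% = DMSO wells given calcium and 100% = 1 mM EGTA wells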
SKKanGAS inh – S. pyogenes SKKanGAS growth inhibitors in kanamycin, primary screen, streptokinase expression inhibitor project, SKKanGAS strain, BacTiter-Glo luminescence; inhibition, % at 7.5 µM; 6 h; 1.3% of 300,000 active; AID 1662, 2009;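 active = mean replicate score, as percent of positive control median, at least 50; inconclusive = mean below 50 but one replicate at or above 50; inactive = mean and every replicate below 50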;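 note: strain carries kanamycin resistance gene driven by streptokinase promoter and grows in 40 µg/ml kanamycin; loss of luminescence reflects streptokinase promoter inhibition or plain growth inhibition; 0% = median of DMSO wells and 100% = positive control at its reference dose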
Calb FLC – C. albicans growth inhibition with fluconazole, primary screen, CaCi-2 strain, Alamar Blue fluorescence; 0.57% of 300,000 active; growth inhibition, % (concentration not given with the values); C. albicans CaCi-2 (fluconazole-resistant clinical isolate) + fluconazole, 48 h;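 active = growth inhibition above about 58% in most replicates, limit read from the data, passing the limit was not always enough; inconclusive = exactly half the replicates above a set limit; inactive = most replicates below a set limit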;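 note: all wells also contain fluconazole at 8 µg/ml as a sub-toxic cotreatment; 0% = median of DMSO wells and 100% = median of geldanamycin control wells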
CSC inhib – cancer stem cell viability inhibitors, primary screen, luminescence; AID 2717, 2010; 1.1% of 300,000 active; inhibition, % at 7.5 µM; cancer stem cell-like cells viability; in the data active = inhibition above about 75%; inconclusive = no clear call, values can overlap the other calls; tested in HMLE shEcad cells
Mdm2 MdmX PPI – inhibitors of human Mdm2-MdmX association, primary screen, cell-based, luminescence, split luciferase, SaOS-2, uHTS. Protein Mdm4 (Homo sapiens) + E3 ubiquitin-protein ligase Mdm2 (Homo sapiens), …. SaOS-2 split-luciferase Mdm2/MdmX complementation. inhibition, % at 8 µM. 3% of 330,000 active;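 active = inhibition of at least 50% at 8 µM in the primary screen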
Beta apoptosis – inhibitors of cytokine-induced beta cell apoptosis, primary screen, luminescence; INS-1E cytokine-induced death, ATP luminescence, 48 h; percent of positive-control rescue, neutral wells zero; protection from apoptosis, % (concentration not given with the values); AID 435005, 2010; 0.8% of 300,000 active;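 active = Every replicate reaches about 75%, or at least half do and their mean reaches it too, limit read from the data; inconclusive = At least half of replicates reach the limit but their mean does not; inactive = Under half of replicates reach the limit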;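 note: 0% = cytokine-treated negative control wells and 100% = positive control rescue; higher means more ATP so stronger rescue from cytokine killing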
Mdm2 MdmX conf – Mdm2-MdmX complex disruptors, retested hits, confirmation, luminescence, single concentration; 55% of 10,000 active; shares compounds with Mdm2 MdmX PPI; Mdm2-MdmX binding, luminescent assay; inhibition, % at 8 µM; in the data active = inhibition above about 40%
FLuc counter – full-length luciferase signal inhibition, confirmation, counter-screen for Mdm2/MdmX interaction inhibitor project, cell-based, single concentration, SaOS-2; shares compounds with Mdm2 MdmX PPI; SaOS-2 full-length luciferase counterscreen, luminescence; inhibition, % at 8 µM; 77% of 6,200 active; AID 504607, 2011;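 active = mean inhibition at 8 µM reaching about 37%, which flags the compound as non-specific, limit read from the data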;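 note: p53-null SaOS-2 cells with luciferase driven by a doxycycline-inducible promoter; compound on cells about two nights before reading with doxycycline added after day one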
Numbers without * were called inactive. A selection: hits, their analogues and other compounds. The true share with any hit is near 5.4%.

For Cc1[nH]c2ccccc2c1C(O)CN1CCN(c2cccc(C(F)(F)F)c2)CC1 (configuration not stated) the results were MPTP block 8, SKKanGAS inh -3, Calb FLC -5, CSC inhib -6, Mdm2 MdmX PPI 59*, Beta apoptosis -14 and Mdm2 MdmX conf 29.
Screening O=[N+]([O-])c1c(Nc2ccccn2)cc(Cl)c2nonc12 returned MPTP block 1, SKKanGAS inh 16, Calb FLC -6, CSC inhib 96*, Mdm2 MdmX PPI 100*, Beta apoptosis 115*, Mdm2 MdmX conf 100* and FLuc counter 1.
Screening CCn1c(C)cc(C(=O)CN2C(=O)c3ccccc3S2(=O)=O)c1C returned MPTP block 0, CSC inhib -11, Mdm2 MdmX PPI 88*, Beta apoptosis -6, Mdm2 MdmX conf 81* and FLuc counter 23.
Screening COc1ccccc1N1CCN(Cc2ccc(O)c3ncccc23)CC1 returned MPTP block -1, SKKanGAS inh 43, Calb FLC -6, Mdm2 MdmX PPI 77*, Beta apoptosis 139*, Mdm2 MdmX conf 67* and FLuc counter 21.
For CCOC(=O)c1c(-c2ccc(C)cc2)csc1NC(=O)c1ccc(N2C(=O)CCC2=O)cc1 the results were MPTP block 1, SKKanGAS inh 44, Calb FLC 9, CSC inhib 12, Mdm2 MdmX PPI -7 and Beta apoptosis -7.
COc1ccc(Br)cc1CNC(=O)Cc1c(C(=O)O)[nH]c2ccc(Cl)cc12 was read as MPTP block 0, SKKanGAS inh 8, Calb FLC -1, CSC inhib 0, Mdm2 MdmX PPI 3 and Beta apoptosis -1.
CCc1ccccc1OCC(=O)Nc1nc(-c2cccnc2)cs1 was read as MPTP block -4, SKKanGAS inh 102*, Calb FLC 2, CSC inhib 40, Mdm2 MdmX PPI 67*, Beta apoptosis 2, Mdm2 MdmX conf 69* and FLuc counter 36.
Screening CCOC(=O)c1c(NC(=O)c2ccc(S(=O)(=O)N3CCOCC3)cc2)sc2c1CC(C)(C)NC2(C)C returned MPTP block 1, SKKanGAS inh 0, Calb FLC -7, CSC inhib 12, Mdm2 MdmX PPI 55*, Beta apoptosis -1 and Mdm2 MdmX conf 34.
`O=C(Nc1cccc(-c2cn3ccccc3n2)c1)c1cc2ccccc2oc1=O` gave MPTP block -2, SKKanGAS inh 4, Calb FLC -16, CSC inhib 5, Mdm2 MdmX PPI 100*, Beta apoptosis 9 and Mdm2 MdmX conf 21.
`CCN(CC)CCn1c2ccccc2c2nc3ccc([N+](=O)[O-])cc3cc21` gave MPTP block -2, SKKanGAS inh 34, Calb FLC 4, CSC inhib 40, Mdm2 MdmX PPI 78*, Beta apoptosis 35, Mdm2 MdmX conf 77* and FLuc counter 57*.
`O=C1N(Cc2cccc(Cl)c2)C[C@@H]2C[C@@H](c3cccn3-c3nccs3)N3CCC[C@@]123` gave MPTP block 2, SKKanGAS inh -4, Calb FLC 3, CSC inhib 6, Mdm2 MdmX PPI 0 and Beta apoptosis -8.
`Cc1ccc(C(C(=O)NCc2ccco2)N(Cc2ccco2)C(=O)CNC(=O)c2ccco2)cc1` (configuration not stated) gave MPTP block 1, SKKanGAS inh -21, Calb FLC -21, CSC inhib -9, Mdm2 MdmX PPI -11 and Beta apoptosis -1.
C=CCOc1ccccc1CNc1ccc2c(c1)OCCO2 was read as MPTP block 1, SKKanGAS inh 2, Calb FLC -10, CSC inhib 12, Mdm2 MdmX PPI 64*, Beta apoptosis 9, Mdm2 MdmX conf 65* and FLuc counter 69*.
Cc1ccc(C(=O)Cn2c(C(=O)/C=C/c3ccccc3)nc3ccccc32)cc1 was read as MPTP block 1, SKKanGAS inh -2, Calb FLC 3, CSC inhib 41, Mdm2 MdmX PPI 56*, Beta apoptosis 41, Mdm2 MdmX conf 55* and FLuc counter 53*.
Screening COc1ccc(/C=C2\Sc3ccc(C(=O)N4CCN(Cc5ccccc5)CC4)cc3N(C)C2=O)cc1OC returned MPTP block -1, SKKanGAS inh 71*, Calb FLC -7, CSC inhib 4, Mdm2 MdmX PPI 61*, Beta apoptosis 26 and Mdm2 MdmX conf 14.
`Cc1ncc(N=Nc2ccccc2Cl)c(-c2ccccc2)n1` gave MPTP block 0, SKKanGAS inh 30, Calb FLC -20, CSC inhib -4, Mdm2 MdmX PPI 34 and Beta apoptosis -12.
For Cc1cc(O)c(-c2cc(C(=O)NCc3ccc4c(c3)OCO4)[nH]n2)cc1C the results were MPTP block 8, SKKanGAS inh -9, Calb FLC -13, CSC inhib -3, Mdm2 MdmX PPI -17 and Beta apoptosis -1.
Cc1nn(C)c(C)c1C1C(C#N)=C(N)OC2=C1C(=O)CCC2 (configuration not stated) was read as MPTP block 1, SKKanGAS inh -12, Calb FLC 5, CSC inhib -9, Mdm2 MdmX PPI -20 and Beta apoptosis 0.
Screening Cc1cc2cc(CN(Cc3ccc4c(c3)OCO4)C(=O)c3ccco3)c(=O)[nH]c2cc1C returned MPTP block 1, SKKanGAS inh -2, Calb FLC 27, CSC inhib -4, Mdm2 MdmX PPI 5 and Beta apoptosis -5.
`O=c1oc(-c2ccccc2F)nc2scc(-c3ccccc3)c12` gave MPTP block 2, SKKanGAS inh -1, Calb FLC 10, CSC inhib 12, Mdm2 MdmX PPI 53*, Beta apoptosis 9, Mdm2 MdmX conf 50* and FLuc counter 171*.
For Fc1ccc(Sc2nc(-c3ccccc3)nnc2C(F)(F)F)cc1 the results were MPTP block 2, SKKanGAS inh -10, Calb FLC -4, Mdm2 MdmX PPI 78*, Beta apoptosis -12 and Mdm2 MdmX conf 18.
